# Measurements from PubChem BioAssay (NCI).
# About 83,000 compounds went through this panel and 20% of them were active in at least one assay; those are over-represented in the sample as a whole.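 The endpoint reported here, percent growth, reads 100 for growth as untreated, 0 for no net growth and -100 for all cells dead.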 Values without a mark were called inactive. The source made the active and inactive calls. Rule for the calls: active = growth percent below 10; inactive = the rest.
# Tested on: MDA-MB-468 breast
# Assay: NCI-60 one-dose screen, 48 h (100 = growth as untreated, 0 = no growth, -100 = all killed)
# Conditions: 10 µM unless noted
row,SMILES,growth
1,Nc1nnc(-c2ccc3ccccc3c2O)o1,96.5%
2,[N-]=[N+]=Nc1ncc(-c2ccc(C(F)(F)F)cc2)c(NC2CCCCCC2)n1,28.9% [100 µM]
3,Cc1cc(CCNC=O)c(C)c2c1sc1ccccc12,71.4%
4,COc1ccc(C2=CC(c3ccc(OC)cc3Br)N3C=CSC3=N2)cc1 (stereo not given),17.4%
5,COc1ccc(NCc2cn(-c3ccc(C(=O)O)cc3)nc2-c2ccc(C(=O)O)cc2)cc1C(F)(F)F,98.6%
6,CN(C)CCCNc1c2ccccc2nc2ccccc12,83.4%
7,COc1ccc(/C=C/C(=O)C(CC2CCC2)C(=O)/C=C/c2ccc(OC)c(OC)c2)cc1OC,-22.2% (active)
8,O=C(Cn1cccc(Nc2ccccc2)c1=O)Nc1ccccc1,95.1%
9,COc1ccccc1N1CCN(C2=NN=C(c3cccc(Cl)c3)c3ccccc3C2)CC1,-1.01% (active)
10,N#CSc1c[nH]c2ccc(/C=C/C(=O)/C=C(O)/C=C/c3ccc4[nH]cc(SC#N)c4c3)cc12,-8.53% (active)
11,Cc1ccc(OCCn2ccc(=O)n(CCOc3ccc(Cl)cc3C(=O)c3cc(C)cc(C)c3)c2=O)cc1,-0.179% (active)
12,CC(=O)Nc1nc(C)c(C(=O)NN)s1,87.8%
13,O=C1CCCCC1(c1ccccc1)c1ccccc1,98.4%
14,COc1cccc(/C=N/NC(=O)c2ccccc2Nc2ccnc(C(F)(F)F)c2)c1O,-19.6% (active)
15,CC1(C)CC([P+](c2ccccc2)(c2ccccc2)c2ccccc2)=NN1,-12.9% (active)
